# Many of the other results were omitted from the sample, so hits are more common in it than they were.
# CXXC DNA block = qHTS Fluorescence Polarization Assay for Inhibitors of MLL CXXC domain - DNA interaction; Potency, µM (series often up to 115 µM), for the others: top-dose activity change, negative = inhibition, actives largely listed as inhibitors; MLL-CXXC / FITC-HOXA9 DNA fluorescence polarization; Histone-lysine N-methyltransferase 2A (Homo sapiens), Q03164; 290,000 tested, 0.037% active; active = well fitted inhibition curve with a large enough effect in the polarisation, with a control signal flat, not every such curve was filed as active; inconclusive = small, poorly fitted or top-dose-only effect, or effect the other way, or a change in a side signal; inactive = no such curve, though single readings can be large or run the other way; the % refers to the polarisation; note: potency is the fitted concentration of half-maximal effect
#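 Fluorescence polarization: 7 uM MLL-CXXC (stock) preincubated 5 min with compounds, then 50 nM fluorescein-HOX-A9 DNA (stock) added; 30 min ambient. Buffer 50 mM Tris-HCl pH 7.5, 50 mM NaCl, 1 mM DTT, 0.05% BSA.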
# p53 reactivator = qHTS assay for re-activators of p53 using a Luc reporter; 320,000 tested, 0.063% active; Potency, µM (series often up to 92.2 µM), for the others: top-dose activity change, positive = activation, most hits filed as activators; H1299 p53-A138V BP100-luciferase reporter, luminescence, 24 h; active = well fitted activation curve with a large enough effect; inconclusive = small, poorly fitted or top-dose-only effect; inactive = no such curve, though single readings can be large or run the other way; note: potency is the fitted concentration of half-maximal effect; % of control where 0% means no effect; nearly all actives have a fitted effect of over 45% in size
#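 p53-null H1299 cells stably carrying temperature-sensitive p53-A138V and a BP100-luciferase reporter were pinned with compounds (4-point, 1:5 series) and held 24 hrs at 37 deg C. Luminescence was read 10 min after detection reagent.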
# Menin-MLL FL inh = qHTS Assay for Inhibitors Targeting the Menin-MLL Interaction in MLL Related Leukemias: Competition With Fluorescein Labeled MLL-derived Peptide | FP activity change, % at 61.4 µM | Fluorescence polarization, fluorescein-MLL peptide displacement from menin | 290,000 tested, under 10 active; active = well fitted curve in the direction sought with a large enough effect in the polarisation, not every such curve was filed as active; inconclusive = small, poorly fitted or top-dose-only effect, or effect the other way, or a change in a side signal; inactive = no such curve, though single readings can be large or run the other way; the % refers to the polarisation; note: % of control where 0% means no effect
# Menin-MLL TR inh = qHTS Assay for Inhibitors Targeting the Menin-MLL Interaction in MLL Related Leukemias: Competition With Texas Red Labeled MLL-derived Mutant Peptide; O00255; Menin + Texas Red MLL mutant peptide, fluorescence polarization; Potency, µM (series often up to 61.6 µM), for the others: top-dose FP activity change, negative = inhibition, most hits filed as inhibitors; 270,000 tested, 0.23% active; active = well fitted inhibition curve with a large enough effect in the polarisation, with a control signal flat, not every such curve was filed as active; inconclusive = small, poorly fitted or top-dose-only effect, or effect the other way, or a change in a side signal; inactive = no such curve, though single readings can be large or run the other way; the % refers to the polarisation; note: potency is the fitted concentration of half-maximal effect; % of control where 0% means no effect
# ClpP mod = qHTS Assay for Activators of ClpP | purified B. subtilis ClpP, FRET peptide cleavage, 20 min | Potency, µM (highest dose often 57.5 µM), for inactives: at the top dose activity change, negative = active | 340,000 tested, 1.9% active | ATP-dependent Clp protease proteolytic subunit (Bacillus subtilis (strain 168)), P80244; active = well fitted falling curve with a large enough effect; inconclusive = small, poorly fitted or top-dose-only effect; inactive = no such curve, though single readings can be large or run the other way; note: potency is the fitted concentration of half-maximal effect; the source files actives as falling curves though it sought activators and does not explain the sign; nearly all actives have a fitted effect of over 65% in size
#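 Purified B. subtilis ClpP, 10 microg/mL final in Tris/HCl pH8 with KCl, BSA, glycerol and Tween-20, cleaved an Abz/nitrotyrosine-quenched decapeptide. Fluorescence (ex 320, em 430) was read at 0 and 20 min at room temperature. Delta was normalized to 5.8 microM ADEP and DMSO/no-enzyme controls.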
# Active calls of the source: *; ? = inconclusive; / = no result shown; [ ] = remark or other dose.
SMILES,CXXC DNA block,p53 reactivator,Menin-MLL FL inh,Menin-MLL TR inh,ClpP mod
CC(C)Cn1nnnc1S(=O)(=O)Cc1ccccc1,/,/,0.0,-13.2%,/
Cc1cc(C)c2oc(-c3cccc(N)c3)nc2c1,-11.4%,?,-6.7,15.5%,4.1%
COc1ccc(N2CCN(C(=O)c3cn(C4CCCC4)c(=O)c4c3c3ccccc3n4C)CC2)cc1,29.6%,-4.0%,-2.3,-0.5%,0.8%
COc1ccc(/C=N/Nc2nncn2N)cc1Br,3.5%,-13.7%,-4.6,-0.5%,15.8µM*
CCOc1ccc(CCNC(=O)c2[nH]c3cc(OC)ccc3c2Sc2ccccc2)cc1OCC,/,/,/,/,22.4µM*
O=C(COc1ccc2c(c1)C(=O)CC1(CCCCC1)O2)NCc1ccccn1,-0.9%,-5.6%,2.5,14.7%,25.1µM*
Cc1c2cnn(CC(=O)Nc3c(F)c(F)cc(F)c3F)c(=O)c2c(C)n1Cc1ccccc1F,4.4%,3.2%,?,12.6µM*,/
COc1ccc2c(c1)C(=O)N1[C@H]3c4cc(Cl)ccc4OC[C@@H]3[C@H](c3ccccc3)[C@]1(C)C(=O)N2,/,-1.7%,/,/,17.8µM*
O=C(c1cccc(Cl)c1)N1CCC(C(=O)N2CCN(Cc3ccccc3)CC2)CC1,-2.1%,-15.1%,1.5,-5.8%,28.2µM*
Cc1csc2nc(=O)c3ccccc3n12,1.4%,?,4.1,2.3%,11.2µM*
CCN(CC)CCCN(Cc1cc2cc(OC)ccc2[nH]c1=O)C(=O)Nc1ccccc1,2.3%,-2.7%,2.2,/,/
Cc1cc(C(=O)COc2ccccc2C(N)=O)c(C)n1C,?,-1.3%,3.9,20.6%,28.2µM*
Cc1ccc2cccc(SCC(=O)NCC#N)c2n1,-1.8%,-13.3%,2.6,3.1%,28.2µM*
CCCS(=O)(=O)c1ncc(Cl)c(C(=O)Nc2sc3c(c2C(=O)NCC)CCCC3)n1,/,/,/,/,-4.4%
O=C(Cc1cccs1)N/N=C/C=C\c1ccco1,-3.7%,14.1µM*,?,18.4%,/
CC1(C)Cc2c(C#N)c(N3CCOCC3)nc(Cc3ccccc3)c2CO1,-5.0%,7.6%,-1.3,?,?
Cc1cc(C)nc(SCc2ccc(C(=O)N/N=C/c3ccncc3)cc2)n1,-0.5%,-5.4%,2.1,-3.3%,/
N#Cc1ccc(-c2cccs2)nc1SCC(=O)Nc1cccc(C(F)(F)F)c1,/,/,/,/,3.9%
CCOc1ccc2oc(C(=O)Nc3ccc(C)cn3)c(C)c2c1,/,/,/,/,-11.5%
O=[N+]([O-])c1ccc2[nH]ccc2c1,/,/,/,/,-0.2%
CC1=C(C(=O)OCC(C)C)C(c2cc3c(cc2Br)OCO3)NC(=O)N1C (stereo not given),11.9%,-17.1%,2.4,-3.6%,0.6%
N#CCC(=O)N/N=C/c1coc2ccccc2c1=O,4.1%,2.7%,22.6,/,-1.0%
NC(=O)c1c(C(F)(F)F)cc(-c2ccccc2)nc1NCCO,1.0%,-6.1%,6.6,23.9%,22.4µM*
CCCCCCC(=O)Nc1c2c(nc3ccccc13)N(C)CC2,3.0%,/,-0.9,2.1%,28.2µM*
COc1ccc(NS(=O)(=O)c2ccc(S(=O)(=O)N3CCOCC3)cc2)cc1,-5.7%,-4.0%,0.0,3.7%,15.8µM*
SMILES,CXXC DNA block,p53 reactivator,Menin-MLL FL inh,Menin-MLL TR inh,ClpP mod
O=[N+]([O-])c1ccc(-c2cn3nc(-c4ccccc4)c(-c4ccccc4)nc3n2)cc1,?,-1.6%,?,/,/
O=C(NC(=S)NCc1ccccc1)C1CCCCC1,7.5%,7.1%,-1.7,7.1%,12.6µM*
COc1ccc(S(=O)(=O)N2CCN(C(=O)COc3ccc4c(C)cc(=O)oc4c3)CC2)cc1,7.0%,-2.1%,1.9,2.5%,22.4µM*
CCCCN(CCCC)CC(O)c1cc(Cl)cc2c1-c1ccc(Cl)cc1C2=Cc1ccc(Cl)cc1 (stereo not given),/,/,/,/,-1.6%
CCOc1ccc2nc(SCC(=O)Nc3ccc(S(=O)(=O)N4CCCC4)cc3)c(C)cc2c1,5.2%,2.6%,0.3,/,-10.0%
Cc1cccc(C2Nc3ccccc3C(=O)N2CCc2ccccc2)n1 (stereo not given),7.7%,?,0.3,-14.9%,17.8µM*
O=C(NCCCOc1cccc(CN2CCCCC2)c1)c1ccc(Cl)c(Cl)c1,9.5%,-3.9%,1.9,-4.2%,15.8µM*
COc1ccc(OCc2nc3c4c(ncn3n2)-c2ccccc2CC42CCCC2)cc1,5.9%,-4.3%,8.9,-9.3%,28.2µM*
CCc1ccc2oc(-c3ccc(C)c(NC(=O)COc4ccccc4Cl)c3)nc2c1,/,/,/,/,-15.2%
COCc1cc(C)n(CC(=O)Nc2ccccc2OC)c(=O)c1C#N,4.2%,0.3%,-1.1,5.0%,?
COc1cccc(Nc2nc(-c3cccc(N4C(=O)c5ccccc5C4=O)c3)cs2)c1,32.7%,-2.9%,1.6,14.1µM*,-3.9%
CCOC(=O)c1ccc2nc(Nc3nc4ccc(F)cc4s3)sc2c1,1.9%,?,8.5,10.6%,15.8µM*
CCOC(=O)c1ccc(N(C(=O)c2ccccc2)c2ccccc2)cc1,/,/,/,/,-4.3%
CCOc1ccc(-n2c(Cc3ccccc3)nnc2SCc2c(C)noc2C)cc1,?,8.0%,0.9,?,2.82µM*
COC(=O)C1=C(C(=O)OC)[C@@H]2N(C)c3ccccc3[C@@]23C[C@@H](C(=O)OC)N(S(=O)(=O)c2ccc(OC)cc2)C3=N1,/,/,-0.9[11.7 µM],-10.5%[11.7 µM],/
Cc1cc(C(=O)COc2ccccc2C(N)=O)c(C)n1C1CC1,-4.3%,?,0.9,-9.0%,0.4%
CCCN1CNc2c(c(=O)[nH]c(=S)n2CCc2ccc(Cl)cc2)C1,/,/,/,/,-3.1%
COc1ccc(CN(Cc2cc3cc(C)ccc3[nH]c2=O)C(=O)N(C)C)cc1,-5.0%,-2.7%,-2.1,-15.2%,?
COc1ccc2[nH]c(=O)c(CN(CCO)C(=O)c3ccccc3F)cc2c1,-2.4%,5.4%,3.2,11.4%,20µM*
COc1ccc(-c2nc(CSCC(=O)NCCc3ccc(C)cc3)c(C)o2)cc1OC,/,/,/,/,31.6µM*
CCc1ccc2nc3nc(C)cc(C)c3c(N)c2c1,?,?,1.4,-18.4%,11.2µM*
O=C(Cn1c(-c2cccs2)cc2cc(Cl)ccc21)N1CCN(c2ccccc2)CC1,/,/,/,/,25.1µM*
CCCCOc1ncnc2c1[nH]c1ccc(F)cc12,2.6%,28.7%,1.1,?,15.8µM*
